Source: PubChem BioAssay (National Center for Advancing Translational Sciences (NCATS))
Pf growth 48h – P. falciparum growth inhibition at 48 hours (one generation); P. falciparum luciferase growth in erythrocytes, 48 h; Potency, µM (highest dose often 28.7 µM), actives largely listed as inhibitors; 310,000 compounds, 5.9% hits; AID 504832
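Cell-based growth assay: transgenic P. falciparum expressing firefly luciferase, cultured in red cells within RPMI 1640 containing 0.5% w/v Albumax, 24 mM bicarbonate and gentamycin. A drop in luciferase activity indicates inhibition.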
Pf growth 96h – inhibits malaria parasite growth, 96 h; Potency, µM (doses to about 28.7 µM), hits mostly inhibitors; 320,000 compounds, 6.9% hits; P. falciparum luciferase reporter growth, 96 h; AID 504834
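Cell-based qHTS: luciferase-tagged P. falciparum in erythrocytes (2% hematocrit, 0.05% parasitemia final) incubated with compounds for 96 hours, 37 C, 5% CO2; luciferase detection reagent then added and luminescence measured.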
AMA1-RON2 inh – AMA1-RON2 (P. falciparum) interaction inhibition; AlphaScreen AMA1-biotinylated RON2 peptide binding; 360,000 compounds, 0.2% hits; Potency, µM (titrated, usually from 58.2 µM), hits mostly inhibitors; AID 720542; further: nearly all actives have a fitted effect of over 45% in size
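AMA1 (3D7) with his tag at 25 nM final met compounds first, then biotinylated RON2 peptide at 25 nM; detection used donor plus acceptor beads, 10 µg/mL apiece, read by AlphaScreen after 30 min at room temperature.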
HCV inh – inhibitors of hepatitis C virus infection | Huh7.5.1 HCVcc-Cre infection, luciferase reporter, 44 h | Potency, µM (series often up to 41.8 µM), hits mostly inhibitors | 340,000 compounds, 3.4% hits | AID 651820
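Infectious HCV cell culture screen: compound-treated cells (1,000/well, pre-plated 4 h) are infected with HCVcc-Cre at roughly 0.5 moi and grown 44 h. Infection is quantified by luciferase signal after 15 min substrate incubation at room temperature.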
Of the large screens only hits and unclear results are named; the others gave an inactive call. Shown are actives, neighbours in structure and some others; about 11% of the full set was active somewhere. The call rests on the fitted dose curve; in most records, active means well fitted curve in the direction sought with a large enough effect; inconclusive means small, poorly fitted or top-dose-only effect, or another doubt; inactive means no such curve, though single readings can be large; an effect the other way counts as inactive or inconclusive.

CCOC(=O)Cc1ccc(NC(=O)c2ccccc2Br)cc1	none
CC[n+]1c(C)sc2cc(C)ccc21	Pf growth 48h inconclusive, Pf growth 96h inconclusive
COc1ccc(C(=O)COC(=O)c2sccc2C)cc1OC	HCV inh inconclusive (no result: Pf growth 48h, Pf growth 96h)
O=C(N/N=C/c1sc2ccccc2c1O)c1ccccc1	Pf growth 48h 4.7µM, Pf growth 96h inconclusive, HCV inh 4.5µM
O=C(NCc1nc2ccccc2[nH]1)C1=C[C@H](c2ccc3c(c2)OCO3)C[C@H](OCCCCO)O1	Pf growth 48h inconclusive, Pf growth 96h 4.1µM, HCV inh inconclusive
CCn1c(=O)cc(SCC(=O)Nc2cccnc2)c2ccccc21	Pf growth 96h 12µM, HCV inh inconclusive
COc1ccc(NS(=O)(=O)c2ccc3c(c2)CCN3C(=O)CCC(=O)O)cc1OC	none
C/C(=N\NC(=O)COc1ccc(C(C)(C)C)cc1)c1ccc(-n2ccnc2)cc1	Pf growth 96h 10µM
COc1cccc(C(C(=O)NCC2CCCO2)N(C(=O)Cn2nnc3ccccc32)c2ccc(NC(C)=O)cc2)c1 (stereo unspecified)	Pf growth 48h inconclusive
CCCCCC(C)N (stereo unspecified)	Pf growth 48h inconclusive, Pf growth 96h 12µM (no result: AMA1-RON2 inh, HCV inh)
COc1ccc(CCNC(=O)c2cc(-c3ccccc3)c(N3CCOCC3)s2)c(OC)c1OC	Pf growth 48h inconclusive, Pf growth 96h inconclusive, HCV inh 10µM
Cc1cccc(/C=N/NC(=O)c2cc(C3CC3)nc3ccccc23)n1	none
CCOC(=O)c1c(NC(=O)C2CC2)sc2c1CC(C)(C)OC2	Pf growth 48h 12µM, HCV inh inconclusive
O=C(NCc1nnnn1-c1ccc(F)cc1)c1ccc([N+](=O)[O-])o1	Pf growth 48h inconclusive, HCV inh inconclusive
CCCNCc1cc(Br)ccc1OCC(=O)NCCc1ccccc1	Pf growth 48h 13µM, Pf growth 96h 12µM, HCV inh inconclusive
COc1cccc(-c2csc(N3CCN(CC(=O)NNC(=O)c4ccc(Br)cc4)CC3)n2)c1	Pf growth 48h inconclusive
Cc1ccc(-c2cc(C(=O)NC3=NCCS3)c3cc(Br)ccc3n2)o1	Pf growth 48h 9.3µM (no result: AMA1-RON2 inh)
CC(=O)N[C@@H]1C(O)OC(CO)C(O)C1O (stereo partly specified)	none (no result: AMA1-RON2 inh, HCV inh)
O=C1C2C(c3cccc(/C=C/c4ccccc4)c3)CC=CC2C(c2ccc3ccccc3c2)N1Cc1ccccc1 (stereo unspecified)	Pf growth 48h inconclusive, Pf growth 96h inconclusive
CCOC(=O)Cc1csc(NC(=O)CSc2cc(Cl)ccc2Cl)n1	none
COC(=O)c1c(NC(=O)CN2C(=O)C(=O)N(C(C)C)C2=O)sc(C)c1C	Pf growth 48h inconclusive
CCN(CC)S(=O)(=O)c1cccc(C(=O)N[C@H](C(=O)Nc2nc3ccccc3s2)C(C)C)c1	Pf growth 96h inconclusive
Fc1cccc(CSc2ccc3nnc(-c4ccccn4)n3n2)c1	Pf growth 48h inconclusive, Pf growth 96h 1.9µM, AMA1-RON2 inh inconclusive
CC1(C)Oc2ccc(C(=O)N/N=C/c3ccc(O)cc3)cc2NC1=O	none
Cc1c(-c2ccccc2Cl)nc2ccccc2c1C(=O)O	none
COc1cc(-c2nc3ccc(C)cn3c2Nc2ccc3c(c2)OCCO3)ccc1O	Pf growth 48h 12µM, Pf growth 96h 13µM, AMA1-RON2 inh inconclusive
Cc1ccc2sc(-c3ccc(NC(=O)/C=C\C(=O)O)cc3)nc2c1	Pf growth 96h inconclusive
CN(CC1CCN(CCc2cccc(C(F)(F)F)c2)CC1)C(=O)c1ccc(F)cc1F	Pf growth 48h inconclusive
COc1ccc(C2=NOC(C(=O)Nc3cc(Br)ccc3O)C2)cc1OC (stereo unspecified)	Pf growth 48h 15µM
O=C(COc1ccc(Br)cc1CO)Nc1ccccc1	HCV inh 16µM
COc1ccc2c(C(=O)c3ccc(Cl)cc3)n(CCCC(N)=O)[n+]([O-])c2c1	Pf growth 48h 9.28µM, Pf growth 96h inconclusive
CN1CCN(C(=O)C2=C[C@@H](c3csc4ccccc34)C[C@@H](OCc3ccc(CO)cc3)O2)CC1	Pf growth 48h inconclusive, Pf growth 96h inconclusive
Cc1ccc(N2CS(=O)(=O)/C(=C/N(C)C)C2=O)cc1	Pf growth 48h 2.6µM
CC1(C)Cc2c(ccc3ccccc23)/C(=C/C(=O)N2CCCCC2)N1	Pf growth 48h 10µM, Pf growth 96h inconclusive, AMA1-RON2 inh inconclusive, HCV inh inconclusive
CCC(c1nnnn1-c1ccc2c(c1)OCCO2)N1CCN(CC)CC1 (stereo unspecified)	none (no result: Pf growth 48h, Pf growth 96h, HCV inh)
CCOc1ccccc1OCC(=O)NNC(=O)Cn1cnc2c1c(=O)n(C)c(=O)n2C	none
